Structures are written as SMILES. Calls of active or inactive are those of the source.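 Rule for the calls, unless noted: active = NADPH fluorescence slope more negative than the mean of all samples by about 3 SD, 99.7% confidence; inactive = the rest.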

From PubChem BioAssay come the findings set out here.

A short description of assay [1]: inhibitors of TNFa-induced NFkB p65 translocation, primary screen, imaging, HUVEC, MLSMR starter and 10KST1 sets (AID 438;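 active = inhibition above 20% together with a positive visual image hit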;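 note: compound added about 3h40 before a 20 min TNFalpha stimulation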;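 for inhibition: signal is the nuclear over cytoplasmic p65 intensity ratio per well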). Particulars: HUVEC TNFa-induced p65 nuclear translocation; cell count: measured here: nuclei count (cytotoxicity indicator), at 2.08 µM; inhibition: at 2 µM, stronger effect = higher value, 0% TNFa-plus-vehicle, 100% no-TNFa wells.
Assay [2] can be described thus: inhibitors of mutant huntingtin aggregation, primary screen, imaging, exon1htt(103Q)mCFP cells, high-content imaging (AID 483;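 active = visual image review flags a hit and inhibition of aggregation exceeds 20%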;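 note: compound exposure lasted 3 days before fixation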;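 for nuclei count: percent of the per-plate median nuclei count of sample wells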). The settings on record: exon1htt(103Q)mCFP cell line, aggregate imaging, at 2 µM; inhibition of aggregation: stronger effect = higher value; nuclei count: measured here: cell count, toxicity.
Assay [3] can be described thus: inhibitors of E-selectin induction by TNFa, primary screen, imaging, HUVEC, immunofluorescence, MLSMR starter and 10KST1 sets (AID 487;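 active = visually confirmed hit in the image check and inhibition above 20%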;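 for inhibition: signal is fraction of cell area covered by stained E-selectin grains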;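 for nuclei count: 100% = median nuclei count of all wells on the same plate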). The settings on record: HUVEC TNFalpha-induced E-selectin immunofluorescence imaging, at 2 µM; inhibition: stronger effect = higher value; nuclei count: measured here: cell number, toxicity.
The target of assay [4] is Voltage-gated potassium channel subunit beta-2 (Rattus norvegicus) (UniProt P62483). Kind of assay: KvBeta enzyme negative modulators, primary screen, biochemical, NADPH fluorescence (AID 622;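 active = fluorescence slope higher than the sample average by over 3 SD, cut at about -0.22 in these data, passing the limit was not always enough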;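 note: slope of raw intensity against log time taken from 70 to 1610 s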). Particulars: recombinant KvBeta, 4-cyanobenzaldehyde reduction, at 10 µM, stronger effect = higher value.
Chain of Voltage-gated potassium channel subunit beta-2 (Rattus norvegicus) (P62483 whole entry, looked up): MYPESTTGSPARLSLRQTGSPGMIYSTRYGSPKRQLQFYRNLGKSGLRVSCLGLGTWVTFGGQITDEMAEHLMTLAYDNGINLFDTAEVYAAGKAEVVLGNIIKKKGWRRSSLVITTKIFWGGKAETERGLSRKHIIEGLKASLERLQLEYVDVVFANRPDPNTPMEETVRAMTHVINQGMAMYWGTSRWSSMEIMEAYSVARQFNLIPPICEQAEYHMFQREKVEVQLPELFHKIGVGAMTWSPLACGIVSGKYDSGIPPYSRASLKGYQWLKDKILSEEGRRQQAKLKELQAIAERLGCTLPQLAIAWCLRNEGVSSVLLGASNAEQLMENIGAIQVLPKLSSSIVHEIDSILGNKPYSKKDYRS
The target is the same in assay [5]. Kind of assay: KvBeta positive modulators, primary screen, biochemical, NADPH fluorescence (AID 623).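 Note: fluorescence intensity change per second fitted from 20 to 320 s.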 Particulars: Recombinant KvBeta, NADPH fluorescence decrease slope, 10 min; at 10 µM; stronger effect = lower value.
Assay [6] deals with Alpha-2C adrenergic receptor (Homo sapiens) (UniProt P18825). Kind of assay: modulators of alpha2C/GIRK thallium flux, primary screen, cell-based, HEK293 alpha2C/GIRK1/2 (AID 624;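 active = fluorescence slope after compound addition differing from the mean of all screened samples at 99.7% confidence, in either direction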;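 note: slope of fluorescence ratio to pre-addition baseline per second over 15 to 24 s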). The settings on record: thallium flux BTC fluorescence, at 10 µM, actives lie on both sides.
Chain of Alpha-2C adrenergic receptor (Homo sapiens) (P18825 whole entry, looked up): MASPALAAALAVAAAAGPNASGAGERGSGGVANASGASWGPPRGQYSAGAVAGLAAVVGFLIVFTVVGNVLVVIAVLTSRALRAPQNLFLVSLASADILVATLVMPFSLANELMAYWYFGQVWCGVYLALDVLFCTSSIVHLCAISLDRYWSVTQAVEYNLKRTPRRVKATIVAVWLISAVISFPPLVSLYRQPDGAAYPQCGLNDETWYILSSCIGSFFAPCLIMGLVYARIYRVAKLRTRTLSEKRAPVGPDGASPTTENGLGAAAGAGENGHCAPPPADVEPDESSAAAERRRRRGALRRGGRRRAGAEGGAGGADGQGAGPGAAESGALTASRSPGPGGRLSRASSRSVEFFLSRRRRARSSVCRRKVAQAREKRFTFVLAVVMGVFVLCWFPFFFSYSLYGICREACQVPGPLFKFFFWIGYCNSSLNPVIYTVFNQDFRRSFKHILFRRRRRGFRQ
The nature of assay [7]: inhibitors of Sendai virus-induced IRF3 signaling, primary screen, TLR/RLR signaling modifier project, cell-based, Sendai virus stimulus, luciferase, 10K MLSCN set (AID 602276;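 active = inhibition at or above 50% at 10 µM; inactive = inhibition below 50%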;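 note: firefly luciferase from ISG56 promoter only with Renilla not read in this screen; 0% = Sendai virus plus DMSO and 100% = medium plus DMSO without virus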). Particulars: HEK293 RL24 IRF3 luciferase reporter, at 10 µM, stronger effect = higher value.
Assay [8] can be described thus: inhibitors of poly I:C-induced TLR3 signaling, primary screen, cell-based, poly I:C stimulus, luciferase, 10K MLSCN set (AID 602277;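 active = inhibition of the reporter signal at or above 50%; inactive = inhibition below 50%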). Particulars: HEK293-TLR3 RL24 IRF3 luciferase reporter, at 10 µM, stronger effect = higher value. Background: In a reporter assay the amount or activity of a reporter protein is the signal.

As for `CN(C)c1ccc(C(=O)Nc2nnc(-c3ccc(Cl)cc3)o2)cc1`, in assay [1], the cell count amounted to 671. The inhibition was 1.3% (inactive) in assay [1], -46.6% (inactive) in assay [3], 13% (inactive) in assay [7] and 29.7% (inactive) in assay [8]. Besides, the inhibition of aggregation in assay [2] is -15.9% (inactive). Besides, the results for the nuclei count in assay [2] and in assay [3] were 109% and 113%, respectively. Further, the fluorescence slope in assay [4] was -0.409 (inactive). The NADPH fluorescence slope in assay [5] is -6.1e-05 (inactive). Also, the slope in assay [6] is 0.00542 (inactive).
In the case of `Cc1ccc(NC(=O)C2CC=CCC2C(=O)N2CCCCC2)cc1` (centres undefined), the cell count in assay [1] worked out at 636. The inhibition in assay [1] is -23.5% (inactive); in assay [3], -9.5% (inactive); in assay [7] it was -0.377% (inactive); in assay [8], 26.9% (inactive). In addition, the inhibition of aggregation in assay [2] is -67% (inactive). Moreover, the nuclei count in assay [2] was 66.9%; in assay [3] it was 94.3%. The fluorescence slope in assay [4] was -0.499 (inactive). Also, the NADPH fluorescence slope in assay [5] was -2.1e-05 (inactive). Further, the slope in assay [6] is 0.00665 (inactive).
For the molecule `CCOC(=O)N1CCC(NC(=O)c2ccc3c(c2)sc2nc(-c4cccc(OC)c4)cn23)CC1`, the cell count in assay [1] is 415. Besides, the inhibition in assay [1] is 8% (inactive); in assay [3] it was -3.7% (inactive); in assay [7], -22.7% (inactive); in assay [8], -70.4% (inactive). Also, the inhibition of aggregation in assay [2] was 8.8% (inactive). For the same molecule, the nuclei count worked out at 93.6% in assay [2] and 108% in assay [3]. Besides, in assay [4], the fluorescence slope is -0.485 (inactive). Also, the NADPH fluorescence slope in assay [5] was -2.7e-05 (inactive). Moreover, the slope in assay [6] is 0.00825 (inactive).
For `CC(=O)Nc1c2c(nn1-c1ccc(C)cc1C)CSC2`, the cell count in assay [1] came out at 570. Besides, the inhibition in assay [1] is 0.9% (inactive); in assay [3], 33.7% (inactive); in assay [7] it was -12.5% (inactive); in assay [8], -10.7% (inactive). Also, the inhibition of aggregation in assay [2] was 9.6% (inactive). The nuclei count was 95.7% in assay [2] and 103% in assay [3]. Also, the fluorescence slope in assay [4] is -0.562 (inactive). Further, the NADPH fluorescence slope in assay [5] was -5.2e-05 (inactive). Moreover, the slope in assay [6] is 0.00674 (inactive).
In the case of `CC(C)(C)NC(=O)CN(C(=O)CS(=O)CC(=O)Nc1ccc(F)cc1)c1ccc(Cl)cc1` (centres undefined), the cell count in assay [1] was 879. Besides, the inhibition in assay [1] was -4.2% (inactive); in assay [3], -9.8% (inactive); in assay [7], 19.1% (inactive); in assay [8], 19.5% (inactive). Besides, the inhibition of aggregation in assay [2] was 3.2% (inactive). Further, the figures for the nuclei count in assay [2] and in assay [3] were 66.8% and 118%, respectively. Besides, the fluorescence slope in assay [4] is -0.35 (inactive). Besides, in assay [5], the NADPH fluorescence slope was 1.3e-05 (inactive). For the same molecule, the slope in assay [6] was 0.00479 (inactive).
`CCCCOC(=O)CN1C(=O)c2ccc(C(=O)OCCCC)cc2C1=O`: the cell count in assay [1] was 619. The inhibition in assay [1] was -4.1% (inactive); in assay [3], -48.1% (inactive); in assay [7] it was -2.49% (inactive); in assay [8], 26% (inactive). Besides, the inhibition of aggregation in assay [2] is -4.5% (inactive). Besides, the nuclei count is 36.7% in assay [2] and 88.2% in assay [3]. Besides, the fluorescence slope in assay [4] was -0.486 (inactive). In addition, the NADPH fluorescence slope in assay [5] was -2.2e-05 (inactive). The slope in assay [6] is 0.00602 (inactive).
Regarding `COc1ccc(CCn2c(-c3ccco3)nc3nc4ccccc4nc32)cc1`, the cell count in assay [1] was 806. Besides, the inhibition in assay [1] is -5.6% (inactive); in assay [3], -25.4% (inactive); in assay [7] it was 18.8% (inactive); in assay [8], -6.71% (inactive). The inhibition of aggregation in assay [2] is -7.3% (inactive). The nuclei count in assay [2] worked out at 101%; in assay [3] it was 115%. The fluorescence slope in assay [4] is -0.445 (inactive). Besides, in assay [5], the NADPH fluorescence slope is -3.4e-05 (inactive). Further, the slope in assay [6] was 0.00679 (inactive).
Take `Cn1c(=O)[nH]c(=O)c2[nH]c(NCCCN3CCOCC3)nc21`: the cell count in assay [1] worked out at 572. Also, the inhibition was 4.8% (inactive) in assay [1], -36.4% (inactive) in assay [3], 9.97% (inactive) in assay [7] and 14.9% (inactive) in assay [8]. For the same molecule, in assay [2], the inhibition of aggregation was 8% (inactive). Besides, the nuclei count in assay [2] was 92.2%; in assay [3], 112%. The fluorescence slope in assay [4] was -0.613 (inactive). For the same molecule, the NADPH fluorescence slope in assay [5] was -1.9e-05 (inactive). Also, the slope in assay [6] was 0.00608 (inactive).
As to `CCn1c(=O)c2cc(S(=O)(=O)NCc3ccccc3)ccc2n(CC)c1=O`, the cell count in assay [1] is 404. For the same molecule, the inhibition in assay [1] is -2.3% (inactive); in assay [3] it was 0.2% (inactive); in assay [7], 11.6% (inactive); in assay [8], 3.23% (inactive). In addition, in assay [2], the inhibition of aggregation is -3.8% (inactive). For the same molecule, the nuclei count was determined as 104% in assay [2] and 126% in assay [3]. The fluorescence slope in assay [4] is -0.573 (inactive). For the same molecule, the NADPH fluorescence slope in assay [5] is 1.7e-05 (inactive). For the same molecule, the slope in assay [6] was 0.00625 (inactive).

For orientation: inhibition means the relative decrease from the control value, in per cent.
